Laboratory results from PubChem BioAssay (NCI).
About 83,000 compounds went through this panel and 20% of them were active in at least one assay; those are over-represented in the sample as a whole.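 Assay: single dose, 48 h. Readout: percent growth (0 = no net growth; negative = cell death). Active: <10.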 Unmarked numbers belong to inactive results. Activity calls are given as the source filed them.

What was measured:
Assay in all cases: NCI-60 one-dose screen, 48 h (100 = growth as untreated, 0 = no growth, -100 = all killed)
Conditions in all cases: 10 µM
NCI-H23 lung = test system: NCI-H23 lung
NCI-H226 lung = test system: NCI-H226 lung
NCI-H322M lung = test system: NCI-H322M lung
NCI-H460 lung = test system: NCI-H460 lung
HOP-92 NSCLC = test system: HOP-92 NSCLC
NCI-H522 lung = test system: NCI-H522 lung
A549/ATCC NSCLC = test system: A549/ATCC NSCLC
786-0 renal = test system: 786-0 renal
COLO 205 colon = test system: COLO 205 colon
DU-145 prostate = test system: DU-145 prostate
K-562 leukemia = test system: K-562 leukemia
MALME-3M melanoma = test system: MALME-3M melanoma
MDA-MB-231 breast = test system: MDA-MB-231 breast
RXF 393 renal = test system: RXF 393 renal
SF-268 CNS = test system: SF-268 CNS
SF-295 CNS = test system: SF-295 CNS
SF-539 CNS = test system: SF-539 CNS
UACC-257 melanoma = test system: UACC-257 melanoma
M14 melanoma = test system: M14 melanoma

SMILES | growth (NCI-H23 lung) | growth (NCI-H226 lung) | growth (NCI-H322M lung) | growth (NCI-H460 lung) | growth (HOP-92 NSCLC) | growth (NCI-H522 lung) | growth (A549/ATCC NSCLC) | growth (786-0 renal) | growth (COLO 205 colon) | growth (DU-145 prostate) | growth (K-562 leukemia) | growth (MALME-3M melanoma) | growth (MDA-MB-231 breast) | growth (RXF 393 renal) | growth (SF-268 CNS) | growth (SF-295 CNS) | growth (SF-539 CNS) | growth (UACC-257 melanoma) | growth (M14 melanoma)
CN1/C(=C\C(I)C(I)C2=[N+](C)c3ccccc3C2(C)C)C(C)(C)c2ccccc21 (centres undefined) | 3.16% (active) | 16.5% | 20.9% | 4.27% (active) | -25.7% (active) | -14.1% (active) | 11.3% | 23.2% | -20.6% (active) | 25.2% | 7.4% (active) | 10.9% | 12.2% | 36.3% | 24% | -18.2% (active) | 18.6% | -11.8% (active) | 20.3%
Cc1ccc(-n2c(-c3cc4c([nH]c5ccccc54)c(-c4cccc(O)c4)n3)n[nH]c2=S)cc1 | 22.9% | -27.1% (active) | -2.32% (active) | 4.05% (active) | 34.3% | -39.9% (active) | 2.93% (active) | 10.8% | 17.8% | -16.6% (active) | 9.64% (active) | 41.3% | -1.15% (active) | -50.5% (active) | 9.02% (active) | -17.2% (active) | -27.3% (active) | 2.43% (active) | -40.1% (active)
Cc1cc(C)c2nc(C)c(C)[n+]([O-])c2c1 | 97.1% | 103% | 94.7% | 115% | 93.4% | 85.2% | 68.6% | 103% | 111% | 110% | 89.2% | 95.6% | 118% | 114% | 106% | 101% | 97.2% | 84.8% | 102%
CN(C)c1ccc2cc(-c3cc4c(oc3=O)-c3ccccc3OC4O)c(=O)oc2c1 (centres undefined) | -3.16% (active) | -14.9% (active) | 39% | 56.7% | -49.1% (active) | -57.2% (active) | 39.5% | -15.7% (active) | -56.2% (active) | 11% | -55.8% (active) | -59.3% (active) | -39.8% (active) |  | 56.9% | -56.4% (active) | 19% | 42.9% | -47.8% (active)
O=C(c1ccccc1)C(Sc1ccccc1)c1ccccc1 (centres undefined) | 76.4% | 94% | 108% | 67.8% | 67.2% | 62.4% | 92% | 104% | 108% | 29.7% | 84.5% |  | 89.2% | 80.7% | 92.6% | 113% | 99.5% | 98.8% | 94.5%
CCCOCC(O)CNCCN (centres undefined) | 109% | 121% | 105% | 104% | 56.9% | 102% | 102% | 105% | 110% | 127% | 99.3% | 106% | 97.5% | 110% | 113% | 94.2% | 93.2% | 95.9% | 109%
COc1ccccc1Cn1cc2c(c1-c1ccccc1)CCc1cnoc1-2 | 36.9% | 59.9% | 35.1% | 10.7% | 53.1% | 42.1% | 46.6% | 33.5% | 19.6% | 51.8% | 19% |  | 56% | 38.3% | 37.5% | -3.81% (active) | 11% | 50% | 34.5%
O=C(Cn1ccc(=O)[nH]c1=O)c1ccc([N+](=O)[O-])o1 | 108% | 103% | 120% | 100% | 136% | -91.7% (active) | 109% | 108% | 71.5% | 92.3% | 83.6% | 57.8% | 111% | 118% | 105% | 92.7% | 106% | 81.5% | 91.4%
